Screens: PubChem BioAssay, several laboratories
HIF activator – HIF pathway transcriptional activation; 300,000 tested, 0.32% active; activation, % at 7.5 µM (by protocol); AID 1910; U2OS HRE-luciferase reporter, luminescence; normalized: DMSO 0%, desferrioxamine 100%;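 active = mean activation of at least 10% of the iron chelator positive control signal, with at least half of replicates also reaching 10%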
GC-A act – GC-A (human) enzyme activation; HEK293 GC-A cells, cGMP TR-FRET, EC30 ANP; 0% at EC30 ANP, 100% saturating ANP; P16066; activation, % at 10 µM; 370,000 tested, 0.14% active; in the data active = activation above about 40%
proKLK7 act – activates the human kallikrein-7 zymogen; P49862; purified proKLK7, EDANS-DABCYL substrate fluorescence; 100% is mature enzyme control, 0% vehicle; activation, % at 7 µM; 370,000 tested, 0.9% active; AID 652039;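 active = activation above the mean of all tested compounds plus 3 SD, computed per campaign excluding outliers beyond control limits, cut at about 13% in these data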
NPR2 activator – GC-B (human) receptor activation; P20594; activation, % at 10 µM; HEK293-GC-B cells, CNP EC30, cGMP TR-FRET; 0% at EC30 CNP, 100% saturating CNP; 370,000 tested, 0.11% active; AID 1920062;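 active = activation at 10 µM reaching about 35% in either raw or pattern-adjusted values, limit read from the data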
Target sequence (P20594 whole entry, looked up): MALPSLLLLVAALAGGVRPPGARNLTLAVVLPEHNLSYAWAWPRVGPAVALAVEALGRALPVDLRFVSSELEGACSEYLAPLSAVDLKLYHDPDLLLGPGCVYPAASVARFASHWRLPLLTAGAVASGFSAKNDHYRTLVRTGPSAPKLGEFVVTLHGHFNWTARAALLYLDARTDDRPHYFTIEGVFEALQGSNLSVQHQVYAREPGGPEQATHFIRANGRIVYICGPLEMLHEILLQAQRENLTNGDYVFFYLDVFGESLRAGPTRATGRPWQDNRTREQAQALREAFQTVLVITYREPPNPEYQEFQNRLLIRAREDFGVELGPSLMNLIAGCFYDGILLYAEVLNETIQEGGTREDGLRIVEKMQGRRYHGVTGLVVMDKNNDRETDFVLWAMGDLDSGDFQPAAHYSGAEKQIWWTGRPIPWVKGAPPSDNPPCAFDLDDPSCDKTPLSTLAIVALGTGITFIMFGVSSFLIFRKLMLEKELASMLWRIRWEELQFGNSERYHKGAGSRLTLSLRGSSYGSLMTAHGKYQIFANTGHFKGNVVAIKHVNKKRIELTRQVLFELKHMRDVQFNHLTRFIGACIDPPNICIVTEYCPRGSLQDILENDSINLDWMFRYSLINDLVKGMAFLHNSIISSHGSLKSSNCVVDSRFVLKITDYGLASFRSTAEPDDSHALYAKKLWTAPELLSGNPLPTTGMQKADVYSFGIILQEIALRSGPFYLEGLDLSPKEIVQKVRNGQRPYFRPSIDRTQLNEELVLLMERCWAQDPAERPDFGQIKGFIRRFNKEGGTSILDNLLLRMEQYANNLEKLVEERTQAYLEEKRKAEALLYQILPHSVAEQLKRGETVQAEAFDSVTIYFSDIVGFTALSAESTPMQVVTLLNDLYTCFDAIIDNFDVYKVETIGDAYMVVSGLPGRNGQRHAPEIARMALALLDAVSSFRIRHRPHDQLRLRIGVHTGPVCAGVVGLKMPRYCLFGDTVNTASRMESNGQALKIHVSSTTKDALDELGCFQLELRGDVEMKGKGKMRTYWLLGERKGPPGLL
KLK7 act conf – proKLK7 activation, confirmation; shares compounds with proKLK7 act; purified proKLK7, EDANS-DABCYL substrate fluorescence; scaled: vehicle 0, mature enzyme 100; 3,200 tested, 68% active; activation, % at 7 µM;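 active = activation, as change over the incubation, above the mean of all tested compounds plus 3 SD, cut at about 13% in these data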
EDANS interfere – fluorescence interference counter-screen for KLK7 activators | shares compounds with proKLK7 act | EDANS-DABCYL substrate fluorescence interference, no enzyme, 4 h; solvent 0%, active enzyme control 100% | activation, % at 7 µM | 3,200 tested, 80% active | AID 686952;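 active = activation above the all-compound mean plus 3 SD, ignoring values outside control-based bounds, cut at about 4.8% in these data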;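 note: value is the 4 h activation minus the activation read at time zero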
K7 EDANS ctr – optically interferes with EDANS-DABCYL fluorescence, kallikrein-7 activator counter-screen | shares compounds with proKLK7 act | EDANS-DABCYL peptide fluorescence interference, no enzyme | EC50, µM | 250 tested, 20% active;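 active = compounds that raise the fluorescence signal in this interference counterscreen, with EC50 at or below 10 µM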;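 note: intact quenched peptide substrate alone read at 355 nm excitation and 520 nm emission; signal is fluorescence gain from T0 to T4 after four hours at room temperature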
A number is an active result. Compounds with a hit are over-represented: about 1.3% of the library has one in this group of screens.

What do the screens show for `CC(C)=CCn1c2ccc(NC(=O)NCc3ccc(F)cc3)cc2c(=O)n1C`?
GC-A act: inactive; proKLK7 act: 18; NPR2 activator: inactive; KLK7 act conf: inactive; EDANS interfere: inactive

What do the screens show for `O=Cc1c(SCCO)nc2ccccn2c1=O`?
HIF activator: inactive; GC-A act: inactive; proKLK7 act: 30.9; NPR2 activator: inactive; KLK7 act conf: 23.5; EDANS interfere: 23.6

How did COc1ccc(CNCC#Cc2ccc(C(F)(F)F)cc2)c(OC)c1 do in these assays?
GC-A act: inactive; proKLK7 act: inactive; NPR2 activator: inactive

Results for CCN(CC)CCN1C(=O)c2ccccc2NC1c1ccccc1F (stereo not given) ?
HIF activator: inactive; GC-A act: inactive; proKLK7 act: 73.6; NPR2 activator: inactive; KLK7 act conf: 26.1; EDANS interfere: 37.6

How did C[C@H](NC(=O)c1cc2c(cn1)[nH]c1ccccc12)C(=O)O do in these assays?
HIF activator: inactive; GC-A act: inactive; proKLK7 act: 17.6; NPR2 activator: inactive; KLK7 act conf: inactive; EDANS interfere: 7.4

What do the screens show for `Nn1c(SCc2cccc3ccccc23)nnc1-c1n[nH]c2c1CCC2`?
GC-A act: inactive; proKLK7 act: inactive; NPR2 activator: inactive

How did N#C/C(=C(/O)CCCl)c1ccccn1 do in these assays?
HIF activator: inactive; GC-A act: inactive; proKLK7 act: 208.6; NPR2 activator: inactive; KLK7 act conf: 389.0; EDANS interfere: 395.1

How did O=c1oc2c(CN3CCCCC3)c(O)ccc2c2c1CCCC2 do in these assays?
HIF activator: inactive; GC-A act: inactive; proKLK7 act: 62.3; NPR2 activator: inactive; KLK7 act conf: 66.4; EDANS interfere: 70.3

What do the screens show for `COc1cc(-c2nc3ccc(N4CCN(C)CC4)cc3[nH]2)cc(OC)c1OC`?
HIF activator: inactive; GC-A act: inactive; proKLK7 act: 81.1; NPR2 activator: inactive; KLK7 act conf: 64.0; EDANS interfere: 70.4

What do the screens show for `NC(=O)c1cc2ccc(O)cc2oc1=NCc1ccccc1`?
HIF activator: inactive; GC-A act: inactive; proKLK7 act: 68.7; NPR2 activator: inactive; KLK7 act conf: 117.2; EDANS interfere: 125.4

Results for COc1cccc(CNC(=O)c2ccc3c(c2)N(C)CCS3)c1OC ?
HIF activator: inactive; GC-A act: inactive; proKLK7 act: 38; NPR2 activator: inactive; KLK7 act conf: 69; EDANS interfere: 47; K7 EDANS ctr: inactive

How did COc1cc(OC)c(OC)cc1/C=N/Nc1nc2ccccc2[nH]1 do in these assays?
HIF activator: inactive; GC-A act: inactive; proKLK7 act: inactive; NPR2 activator: inactive

Results for O=c1oc2cc(O)ccc2cc1-c1ccccc1 ?
GC-A act: inactive; proKLK7 act: 71.7; NPR2 activator: inactive; KLK7 act conf: 65.8; EDANS interfere: 77.0

What do the screens show for `COc1ccccc1-c1nc(C(=O)NCC2CCCO2)cc2c1[nH]c1ccccc12` (stereo not given)?
HIF activator: inactive

Results for N#CC1=C(N)Oc2cc(O)c(Cl)cc2C1c1cccnc1 (stereo not given) ?
HIF activator: inactive; GC-A act: inactive; proKLK7 act: inactive; NPR2 activator: inactive

What do the screens show for `COc1ccccc1CC(=O)Nc1ccc(NC(=O)c2cccs2)cc1`?
HIF activator: inactive; GC-A act: inactive; proKLK7 act: 52; NPR2 activator: inactive; KLK7 act conf: 73; EDANS interfere: 59; K7 EDANS ctr: 8.2

Results for CCOC(=O)NN1C(=O)c2ccccc2NC1c1ccc(OC)c(OC)c1 (stereo not given) ?
HIF activator: inactive; GC-A act: inactive; proKLK7 act: 19.7; NPR2 activator: inactive; KLK7 act conf: 25.1; EDANS interfere: 26.4
